# Assay results as given in publication PMC4336329 (PLoS ONE, 2015).
# Screen size: about 310,000 compounds; about 2,200 (0.71%) showed an effect of 50% or more. Effects have a minus sign here. This excerpt belongs to a sample that is enriched for strong results.
# Biological target: human ether-à-go-go-related gene (hERG) potassium channel (human, UniProt Q12809)
# Assay: primary screen, population patch clamp on CHO cells stably expressing hERG; higher = less effect of the substance
# human ether-à-go-go-related gene (hERG) potassium channel, sequence (Q12809 whole entry, looked up): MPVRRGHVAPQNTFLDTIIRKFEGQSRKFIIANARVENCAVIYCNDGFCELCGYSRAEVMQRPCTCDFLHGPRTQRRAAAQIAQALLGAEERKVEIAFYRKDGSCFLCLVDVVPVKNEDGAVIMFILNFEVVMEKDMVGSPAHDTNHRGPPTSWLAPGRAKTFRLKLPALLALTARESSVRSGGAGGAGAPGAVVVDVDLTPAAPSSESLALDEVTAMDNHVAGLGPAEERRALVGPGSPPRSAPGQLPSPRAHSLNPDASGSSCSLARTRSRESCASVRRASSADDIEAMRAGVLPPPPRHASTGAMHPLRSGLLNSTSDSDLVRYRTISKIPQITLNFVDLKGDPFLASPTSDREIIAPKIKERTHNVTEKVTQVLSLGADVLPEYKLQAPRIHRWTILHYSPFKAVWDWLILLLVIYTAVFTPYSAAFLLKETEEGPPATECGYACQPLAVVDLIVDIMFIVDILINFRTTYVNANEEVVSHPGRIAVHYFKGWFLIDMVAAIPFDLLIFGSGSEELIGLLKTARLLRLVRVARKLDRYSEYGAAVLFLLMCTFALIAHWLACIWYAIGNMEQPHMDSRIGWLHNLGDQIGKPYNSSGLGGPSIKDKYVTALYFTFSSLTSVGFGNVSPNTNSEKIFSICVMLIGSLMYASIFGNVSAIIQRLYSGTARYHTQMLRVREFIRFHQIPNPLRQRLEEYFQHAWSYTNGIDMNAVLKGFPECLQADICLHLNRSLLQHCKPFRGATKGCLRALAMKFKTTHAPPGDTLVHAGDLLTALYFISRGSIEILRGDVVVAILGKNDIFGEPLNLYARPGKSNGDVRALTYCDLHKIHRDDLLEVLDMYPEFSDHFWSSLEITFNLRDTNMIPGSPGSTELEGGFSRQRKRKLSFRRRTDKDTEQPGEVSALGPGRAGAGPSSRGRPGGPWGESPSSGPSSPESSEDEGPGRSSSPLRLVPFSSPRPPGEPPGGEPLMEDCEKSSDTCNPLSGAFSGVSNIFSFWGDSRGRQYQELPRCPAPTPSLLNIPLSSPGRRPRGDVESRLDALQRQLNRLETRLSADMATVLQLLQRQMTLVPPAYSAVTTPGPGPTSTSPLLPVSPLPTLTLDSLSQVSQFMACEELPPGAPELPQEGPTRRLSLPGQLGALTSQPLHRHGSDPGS
row,Compound,"hERG current change (%, negative = inhibition) at 1uM [%]"
1,O=c1c(Cc2ccc(F)cc2)c(O)ccn1CCCn1ccnc1,20.5
2,COc1ccc(OC)c(CN2CCC(CNC(=O)Nc3cccc(Cl)c3)CC2)c1,-26.3
3,COc1ccc(C(=O)N/C(=C\c2ccco2)C(=O)NCCCn2ccnc2)cc1,-0.883
4,COc1nc(Nc2ccc([N+](=O)[O-])cc2)nc(NC2CCCCC2)n1,11.2
5,CC1(C(=O)NC(=S)N(Cc2ccccc2)c2ccccn2)CC1(Cl)Cl (stereo not shown),12.4
6,COc1ccc(CN2CCN(c3ccccc3F)CC2)c(OC)c1,-57.8
7,CCOC(=O)C1(CCOc2ccccc2)CCN(Cc2cccc3c2OCO3)CC1,-7.1
8,Cn1c(=O)cc(SCC(=O)N2CCCC2)c2ccccc21,9.79
9,Cc1ccc(-n2cccc2/C=C2/C(=N)N3C(=NC2=O)SN=C3S(C)(=O)=O)cc1Cl,11.1
10,Cc1ccccc1N1CCN(C2CCCN(C(=O)c3ccc(Cl)s3)C2)CC1 (stereo not shown),1.61
11,Cc1nc2ccccc2c(=O)n1-c1ccc([N+](=O)[O-])cc1,11.2
12,CCCCNC(=O)[C@H]1C[C@H]1[C@@H](O)[C@H](CO)NC(=O)[C@H](Cc1ccccc1)NC(=O)OC(C)(C)C,11.5
13,CCn1cc(C2=NC(CCSC)CO2)c2ccccc21 (stereo not shown),12
14,CCOCCCN(C)C1CCN(C(=O)c2oc3ccccc3c2NC(=O)Cc2ccc(F)cc2)CC1,-85.2
15,C(=C\c1ccccc1)/CSc1nnc(-c2ccccc2)n1Cc1ccco1,-45.4
16,Cc1cccc(C(=O)NC2CC3CCCC(C2)N3S(=O)(=O)c2ccccc2)c1 (stereo not shown),-63.4
17,CC1CCCC(N2CCN(C(=O)c3ccc(F)cc3)CC2)C1 (stereo not shown),-25
18,Cl.N=c1n(CCN2CCCCC2)c2ccccc2n1CC(O)c1ccc(Cl)c(Cl)c1 (stereo not shown),-70.4
19,COc1cccc(-n2c(SCC(=O)NCCc3ccccc3)nnc2-c2ccoc2C)c1,-50.4
20,CCOc1ccc(C(C)=O)cc1COC(=O)C1=COCCO1,-0.905
21,Cc1ccc(NC(=O)NCCCCc2ccccc2)cc1,14.4
22,CCOC(=O)C(C)n1cnc2c1c(=O)[nH]c(=O)n2C (stereo not shown),8.76
23,COc1ccc2nc(SCC(=O)Nc3ccc(S(=O)(=O)N4CCCC4)cc3)c(C#N)cc2c1,-3.01
24,COCCn1c(SCC(=O)N2CCC(C)CC2)nc2ccccc2c1=O,-57.9
25,CCCOc1ccc(C(O)(CCC)CCN2CCCCC2)cc1 (stereo not shown),-25.4
26,Cc1ccc(C)n1-c1ccc(C(=O)Nc2ccccc2F)cc1,10.7
27,CCCCCOc1ccc(C(C)(O)C(CN2CCOCC2)c2ccccc2)cc1 (stereo not shown),-3.26
28,O=C(O)C(=O)O.c1ccc(COc2ccc(OCCCNC3CCCC3)cc2)cc1,8.41

row,Compound,"hERG current change (%, negative = inhibition) at 1uM [%]"
1,c1ccc2oc(SCc3cn4ccccc4n3)nc2c1,-12.5
2,COC(=O)c1cc(C(=O)OC)cc(N2C(=O)CC(NNC(=O)c3ccccc3Br)C2=O)c1 (stereo not shown),4.08
3,CC(C)n1c(N2CCN(CC(=O)NCc3cccs3)CC2)nc2ccccc21,-30.9
4,CCn1c(=S)sc2c(=O)[nH]c(C)nc21,13.5
5,CN1CSC2=C(C#N)C(c3cccc(OCc4ccccc4)c3)CC(=O)N2C1 (stereo not shown),4.22
6,COc1ccc(C(=O)N2CCC(C(=O)c3ccc(F)cc3)CC2)cc1,-66.1
7,CC(CC(=O)N1CCN(S(=O)(=O)c2ccc([N+](=O)[O-])cc2)CC1)c1ccccc1 (stereo not shown),-50.3
8,O=C1CC2(CCN(C(=O)c3ccc(Cl)cc3)CC2)Oc2ccccc21,-63.7
9,O=C(O)C1CCC(=O)N1C1c2ccccc2Oc2ccccc21 (stereo not shown),7.76
10,Cc1ccc(CN2C3CCCC2CC(NC(=O)c2ccc(F)cc2)C3)cc1 (stereo not shown),-77
11,S=c1[nH]nc(-c2ccncc2)n1/N=C/c1cccc(Cl)c1,8.7
12,CCc1ccccc1NC(=O)CN1CCN(CC(=O)Nc2ccc(-c3ccccc3)cc2)CC1,-7.45
13,CCCOc1ccccc1N/C(=N/c1nc(C)cc(C)n1)NC(=O)Nc1ccc(Cl)cc1,8.59
14,CCOc1ccc(NC(=S)NCCCN2CCN(c3ccc(OC)cc3)CC2)cc1,-29.3
15,Cc1cc(OCC(=O)NC(Cc2c[nH]c3ccc(O)cc23)C(=O)O)c2c(C)c(C)c(=O)oc2c1 (stereo not shown),14.5
16,CC(Oc1ccccc1)C(=O)Nc1ccc(S(=O)(=O)N2CCCC2)cc1 (stereo not shown),16.8
17,Cc1cc2c(=O)n(Cc3ccco3)c(SCC(=O)N3CCCc4ccccc43)nc2s1,0.209
18,Cc1n[nH]c(=O)nc1N/N=C/c1cccs1,14.8
19,CCCc1cc(=O)oc2c(C)c(OCC(=O)NCCCn3ccnc3)ccc12,-70
20,O=C(O)c1ccccc1C(=O)Nc1ccc(Br)c(C(F)(F)F)c1,2.61
21,Cc1ccc(-n2c(SCC(=O)NCC3CCCO3)nc3c(c2=O)SCC3)cc1 (stereo not shown),2.53
22,O=C(O)C(=O)O.c1ccc(Cc2ccc(OCCCNC3CCCC3)cc2)cc1,-3.05
23,C=CCn1c(COc2ccc(Cl)cc2)nnc1SCC(=O)N/N=C/c1cccc(O)c1,4.13
24,CCOC(=O)C1(CC2CC2)CCN(Cc2cn(C)c3ccccc23)CC1,12.2
25,COc1ccc(C(=O)C2CCCN(C(=O)CCc3ccccn3)C2)c(C)c1 (stereo not shown),9.98
26,O=C(C/C(=N\NC(=O)c1ccccc1Br)C(F)(F)F)c1cccs1,3.65
27,O=C(COc1ccc(Br)cc1F)NC1CCN(Cc2ccccc2)CC1,-64.8
